Molecules are shown by their SMILES. The campaign covered roughly 16,000 compounds. About 5,700 (36%) were called active. Another 24% or so got no clear call; they are omitted. This is one part of the list. Unmarked numbers belong to inactive results. The call rests on the fitted dose curve; in most records, active means well fitted curve in the direction sought with a large enough effect; inconclusive means small, poorly fitted or top-dose-only effect, or effect the other way; inactive means no such curve, though single readings can be large or run the other way.
On the % scale 0 is the no-effect control and ±100 the full control effect.

The target in the assay is Cytochrome P450 1A2 (Homo sapiens) (UniProt P05177). The experiment in a line: Cytochrome panel assay with activity outcomes. The following applies: recombinant CYP, pro-luciferin dealkylation, luminescence, p450-cyp1a2; series mostly up to 57.1 µM; activity, negative = inhibition: at the top concentration.
Chain of Cytochrome P450 1A2 (Homo sapiens) (P05177 whole entry, looked up): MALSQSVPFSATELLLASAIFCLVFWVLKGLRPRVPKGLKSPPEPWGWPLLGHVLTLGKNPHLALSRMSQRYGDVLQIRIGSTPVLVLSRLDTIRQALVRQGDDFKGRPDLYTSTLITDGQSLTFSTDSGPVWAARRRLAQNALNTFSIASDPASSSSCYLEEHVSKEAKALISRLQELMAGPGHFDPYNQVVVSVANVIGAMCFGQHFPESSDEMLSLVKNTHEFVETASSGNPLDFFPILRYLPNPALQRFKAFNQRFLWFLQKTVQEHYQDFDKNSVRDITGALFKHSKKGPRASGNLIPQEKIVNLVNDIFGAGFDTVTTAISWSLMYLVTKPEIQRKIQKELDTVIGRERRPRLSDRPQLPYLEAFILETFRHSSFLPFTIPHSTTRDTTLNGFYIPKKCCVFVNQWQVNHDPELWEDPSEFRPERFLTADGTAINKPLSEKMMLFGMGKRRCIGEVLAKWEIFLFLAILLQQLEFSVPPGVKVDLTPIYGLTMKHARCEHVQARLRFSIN
For `CN(C)CCCn1c2ccccc2c2cnccc21`, the activity, negative = inhibition was -20% [at 2.29 µM].

In the case of `CCN(c1ccccc1)S(=O)(=O)c1ccc(NC(=S)NC(=O)c2cccs2)cc1`, the “activity, negative = inhibition” value is -24.5%.

Take `NC[C@H]1O[C@H](n2cnc3c(N)ncnc32)C[C@@H]1O`: the activity, negative = inhibition was -9.51% [at 11.4 µM]. Regarding `Nc1c(-c2cccs2)cnn1-c1nc(-c2ccc(Cl)cc2Cl)cs1`, the concentration at half-maximal activity (AC50) was 1.26 µM (active). With `Cc1cc(C)c(C#N)c(SCc2cc3c(cc2Cl)OCO3)n1`, the AC50 is 2.24 µM (active). `Cc1ccc(C(=O)N/C(=C\c2ccc([N+](=O)[O-])cc2)C(=O)NCCc2ccccc2)cc1`: the “activity, negative = inhibition” value is -18.3%. On to `COCCn1c(=O)c(-c2ccccc2)nc2cnc(N(C)C)nc21`, for which the AC50 was 3.16 µM (active). Consider `Cc1cc(=O)[nH]c(-n2[nH]c3c(c2=O)CCCC3)n1`, for which the “activity, negative = inhibition” value was -21.9%.

For `COCCn1c(=O)c(-c2ccccc2)nc2cnc(Oc3ccc(OC)cc3)nc21`, the half-maximal activity concentration (AC50) is 1.26 µM (active). On to `O=C(CSc1nnc(-c2ccc(Cl)cc2Cl)n1C1CCCCC1)NC1CCS(=O)(=O)C1` (stereo unspecified), for which the “activity, negative = inhibition” value was 0.975%. With `O=C(N/N=C1\CCCc2ccccc21)c1ccc([N+](=O)[O-])cc1Cl`, the AC50 is 15.8 µM (active).

Turning to `O=C(c1ccco1)N1CCC2(CC1)CCN(c1ccc(-c3ccccc3)cc1)CC2`, the “activity, negative = inhibition” value is -28.9%. The same measure, in the same setting: with `Cc1c(NC(=O)CSc2nnnn2C)c(=O)n(-c2ccccc2)n1C` the figure was 16.8%. In the case of `CN1CCN(c2ccncc2S(=O)(=O)N2CCN(C)CC2)CC1`, the “activity, negative = inhibition” value is -7.43% [at 2.29 µM]. For the molecule `NC(=O)C1(N2CCCCC2)CCN(C(=S)Nc2ccc(Cl)cc2)CC1`, the “activity, negative = inhibition” value was -4.97%. Same read-out and setting: next, `COc1ccc(NC(=O)CCNS(=O)(=O)c2ccc3c(c2)c(=O)n(C)c(=O)n3C)cc1`: 7.33%; `COc1ccc(C(C(=O)Nc2ccc(F)cc2)N(C(=O)Cn2nnc3ccccc32)C2CC2)cc1` (stereo unspecified): -13.1%. As for `COc1ccccc1C(=O)NCCn1cc(SCC(=O)Nc2nnc(C)s2)c2ccccc21`, the AC50 was 12.6 µM (active).

Consider `CO[C@H]1COC(=O)[C@H]2CCCN2C(=O)[C@@H](C)COC(=O)C/C=C\[C@@H]1C`, for which the activity, negative = inhibition was -1.05% [at 11.4 µM]. `O=C(O)Cc1ccc2c(c1)N(S(=O)(=O)c1cccc(C(F)(F)F)c1)CC(C(=O)O)O2` (stereo unspecified): the “activity, negative = inhibition” value is -19.2%. Consider `O=C(O)c1cc(S(=O)(=O)NCC2CCCO2)ccc1Cl` (stereo unspecified), for which the “activity, negative = inhibition” value was -17.5%. `CCOC(=O)C1=C(CSc2nc(-c3ccccc3)ccc2C#N)OC(N)=C(C#N)C1c1ccc(OC)cc1` (stereo unspecified): the AC50 is 2 µM (active). Turning to `CCn1ncc(/C=C/C(=O)NCc2cn(C)nc2C)c1C`, the “activity, negative = inhibition” value is 2.23%.

For `O=C1C2=CC[C@H]3C(=O)N(c4cccc(Oc5ccccc5)c4)C(=O)[C@@H]3[C@@H]2[C@H](O)[C@@H]2O[C@H]12`, the “activity, negative = inhibition” value was -1.58% [at 11.4 µM]. Turning to `COc1ccc(NC(=O)N2CC[C@@]3(CCCNC3)C2)cc1`, the “activity, negative = inhibition” value is -8.34%. In the case of `Nc1ncnc2c1nc(-c1ccccc1)n2[C@H]1O[C@@H](CO)[C@@H](O)[C@H]1O`, the activity, negative = inhibition was -16.8% [at 2.29 µM]. In the case of `CC(C)CC(=O)N1CCC(N2CCN(c3ccccc3)CC2)CC1`, the “activity, negative = inhibition” value was -29.8%.

On to `CCN(CC)CCNC(=O)Cn1nc(-c2ccc(C)cc2)ccc1=O`, for which the “activity, negative = inhibition” value was -5.38%. As to `COc1ccc2oc(-c3ccc(C)c(NC(=O)CSc4ccc(Cl)cc4)c3)nc2c1`, the AC50 was 3.16 µM (active). Turning to `Cc1ccc[n+](CC(=O)c2cc3ccccc3oc2=O)c1`, the “activity, negative = inhibition” value was 6.85%.

For `CCn1c(CSCc2ccc(C)cc2)nnc1SCC(=O)NCc1ccccc1`, the “activity, negative = inhibition” value was -12.9%. Regarding `COc1ccc(C(=O)Nc2cccc(/C(C)=N/NC(=O)c3ccc([N+](=O)[O-])cc3)c2)cc1OC`, the “activity, negative = inhibition” value was -13.8%. Regarding `CCCCn1nc2cc(C(=O)NCc3ccc(C(F)(F)F)cc3C(F)(F)F)ccc2c1OCC`, the “activity, negative = inhibition” value was -4.35%.

As to `CCOC(=O)c1[nH]c2cc(OC)c(OC)cc2c1NC(=O)c1nonc1C`, the AC50 was 1 µM (active). Consider `O=C(/C=C/c1ccccc1)NNC(=O)c1cccnc1`, for which the “activity, negative = inhibition” value was -8.85%.

For `Cc1cccc(CNc2cc(-c3cccc(C#N)c3)ncn2)c1`, the AC50 was 0.158 µM (active). For the molecule `O=C(NC(=S)N(Cc1ccccc1)Cc1ccccc1)c1ccccc1F`, the AC50 was 11.2 µM (active). Same read-out and setting: next, `Nc1nc(-c2ccccc2)cc(-c2ccccc2O)n1`: 0.631 µM (active). As to `COc1ccc(Nc2ncnc3sc(-c4ccccc4)cc23)cc1`, the concentration at half-maximal activity (AC50) was 0.891 µM (active). With `NC(=O)C1CCN(C(=O)OCc2ccccc2)CC1`, the “activity, negative = inhibition” value is -5.7%. Still for that read-out and setting: next, `Cc1ccc(S(=O)(=O)NC(=O)CSc2nc3ccccc3s2)cc1`: -28.6%. `CC1CCC(C(=O)NC(C(=O)N2CCC(N3CCCCC3)CC2)C(C)C)CC1` (stereo unspecified): the “activity, negative = inhibition” value was -23.1%. In the case of `COc1cccc(CNc2ccc3nc(-c4ccc(N)cc4)c(OC)n3n2)c1`, the AC50 was 39.8 µM (active). On to `Cc1noc(COc2ccc(OCc3nc(C)no3)cc2)n1`, for which the “activity, negative = inhibition” value is 0.769%. For the molecule `C[C@@H](c1ccccc1)N1C(=O)[C@H]2[C@H]3[C@H](O)[C@H](O)C/C(=N/OC[C@@H](O)COCc4ccco4)[C@@H]3CC[C@@H]2C1=O`, the activity, negative = inhibition was -14.6% [at 11.4 µM]. Turning to `O=C1CN(c2nc(-c3ccccc3)c3cc(Br)ccc3n2)c2ccccc2N1`, the AC50 (usually the midpoint of the concentration-response curve, whichever way the signal moves) was 2.51 µM (active). For `Oc1ccccc1CNCc1ccccc1O`, the “activity, negative = inhibition” value is -17.8% [at 11.4 µM]. For the molecule `O=c1c(-c2ccccc2)nc2cnc(N3CCOCC3)nc2n1C1CC1`, the AC50 is 3.16 µM (active). In the case of `COc1ccc(OC)c2[nH]c(=O)c(CCNC(=O)c3ccc(S(=O)(=O)N4CCCC4)cc3)cc12`, the “activity, negative = inhibition” value was -27.7%. Still for that read-out and setting: next, `COCCNC(=O)c1onc(CSc2cccc(Cl)c2)c1C(=O)O`: -11.1%. Take `CCC(NC(=O)c1ccccc1NC(=O)c1ccco1)C(=O)NC1CCCCC1` (stereo unspecified): the “activity, negative = inhibition” value was -16.4%. The same measure, in the same setting: next, `N#Cc1ccc(C(=O)Nc2ccc(N3CCN(C(=O)c4ccco4)CC3)cc2)c(F)c1`: 21.3%. As for `COc1ccc(Oc2ncc3nc(C)c(=O)n(C[C@H]4CCCO4)c3n2)cc1`, the AC50 was 12.6 µM (active). Still for that read-out and setting: with `CC(C)c1ccc(CNc2cc(N3CCCC3)ccc2[N+](=O)[O-])cc1` the figure was 3.16 µM (active); with `O=C(CSc1nnc(CNc2ccc(F)cc2)o1)OC1CCCCC1`, 25.1 µM (active). Consider `Cc1ccc(NC(=O)C2(NC(=O)c3cccc(N4C(=O)CSC4c4ccccc4)c3)CCCCC2)cc1` (stereo unspecified), for which the “activity, negative = inhibition” value is -7.8%. Regarding `c1cn(-c2ncnc3ccc(-c4ccoc4)cc23)cn1`, the AC50 was 1.26 µM (active). As for `O=c1c(-c2ccc(F)cc2)nc2cnc(N3CCOCC3)nc2n1Cc1cccs1`, the AC50 is 12.6 µM (active). For `CN1CCN(c2ncnc3ccc(-c4ccccc4C#N)cc23)CC1`, the AC50 is 3.16 µM (active). On to `CC(C)(C)c1ccc(C(=O)NC(Cc2ccccc2)C(=O)O)cc1` (stereo unspecified), for which the “activity, negative = inhibition” value is 11.9%. With `COc1ccc2[nH]cc(CCNc3ccnc(-c4c(C)noc4C)n3)c2c1`, the AC50 is 2 µM (active). With `CCOC(=O)CSc1n[nH]c(NC(=O)c2ccccc2)n1`, the AC50 is 10 µM (active). As for `Cc1cccn2c(/C=N/OCc3ccc(F)cc3)c(-c3ccc(Cl)cc3)nc12`, the AC50 was 2 µM (active).

Take `CC(C)=NOC[C@@H](O)COCc1ccco1`: the activity, negative = inhibition was 4.83% [at 11.4 µM].

On to `CC(=O)N1CCC2(CCCN(Cc3nccs3)C2)CC1`, for which the “activity, negative = inhibition” value is -12.1%. Turning to `OC[C@H]1NC[C@H](O)[C@@H](O)[C@H]1O`, the “activity, negative = inhibition” value was -2.04%.

The values above are taken from PubChem BioAssay AID1851 (National Center for Advancing Translational Sciences (NCATS), 2009).
